Screening results: PubChem, National Center for Advancing Translational Sciences (NCATS)
The list is not random: actives were taken first. Their share in the collection is about 2.2%.
FUS suppressor: rescues growth of FUS-expressing yeast; AID 1347120; S. cerevisiae FUS-expressing, growth rescue, OD600, 24 h; Potency, µM (top dose mostly 76.6 µM), hits mostly activators; hit rate 0.24% among 390,000;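 further: plate controls were DMSO vehicle for no effect and reference control for full effect; nearly all actives have a fitted effect of over 55% in size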
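Yeast FUS proteinopathy model; galactose-induced FUS (2%), starting OD 0.005. Cpds in dilution series, 24hr, 30C, 99% humidity. Abs 600 nm growth. Pos ctrl CP55940 (top 92uM final); neg ctrl DMSO.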
aSyn rescue: rescues yeast growth from alpha-synuclein toxicity | Potency, µM (series often up to 46.1 µM), without a hit: top-dose growth rescue (activation), most hits filed as activators | hit rate 0.14% among 370,000 | Yeast expressing alpha-synuclein, growth rescue, BacTiter-Glo, 24 h | AID 652106; further: % of control where 0% means no effect; nearly all actives have a fitted effect of over 65% in size
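Rescue of yeast growth: cells expressing toxic alpha-synuclein, induced in galactose at OD600 0.02, incubated with compound 24 h at 30 C. ATP luminescence quantified growth; inhibitors of toxicity appear as activators.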
TDP-43 yeast inh: TDP-43 toxicity inhibition in yeast | TDP-43 expressing yeast growth rescue, BacTiter-Glo, 24 h | Potency, µM (top dose mostly 46.1 µM), without a hit: at the highest dose growth rescue (activation), actives largely listed as activators | hit rate 1.8% among 410,000 | AID 652104; further: % of control where 0% means no effect; nearly all actives have a fitted effect of over 50% in size
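Yeast cells expressing TDP-43 under galactose induction are exposed to compounds for 24 hr at 30 deg C. BacTiter-Glo luminescence measures growth, so protective compounds score as activators.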
Mito fusion act: inhibitors of mitochondrial division or activators of mitochondrial fusion; hit rate 0.23% among 320,000; Potency, µM (doses to about 46.1 µM), for the others: top-dose growth rescue (activation), actives largely listed as activators; S. cerevisiae fusion-defective mutant growth rescue, CellTiterGlo 48 h; AID 485298; further: % of control where 0% means no effect; nearly all actives have a fitted effect of over 45% in size
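Compounds are tested for their ability to restore growth of mitochondrial fusion-defective yeast strains at non-permissive 37C in YPEG medium over 48 hours. Viability is quantified by luciferase luminescence.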
Abeta rescue: restores growth of yeast expressing A-beta42 peptide | yeast expressing A-beta42, growth rescue, OD600, 48 h; response scale: 0% DMSO, 100% iron-clioquinol control | AID 1347071 | Potency, µM (doses to about 46.1 µM), actives largely listed as activators | hit rate 0.063% among 410,000; further: nearly all actives have a fitted effect of over 55% in size
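Yeast A-beta toxicity model in growth medium with pinned compounds, 48 h at 30 C; growth read as absorbance at 600 nm. Normalized to FeCl3/clioquinol equimolar mix (positive) and DMSO (negative).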
* hit, by the source's call; i = inactive; u = inconclusive; x = no result shown; ! = a repeat was not active; [ ] = remark or other dose. The call rests on the fitted dose curve; in most records, active means well fitted curve in the direction sought with a large enough effect; inconclusive means small, poorly fitted or top-dose-only effect, or another doubt; inactive means no such curve, though single readings can be large; an effect the other way counts as inactive or inconclusive. Potency means the concentration at half of the fitted maximal effect.

SMILES	FUS suppressor	aSyn rescue	TDP-43 yeast inh	Mito fusion act	Abeta rescue
CC(=O)Nc1cc(C(=O)NCc2ccccc2Cl)ccc1Sc1ccc(F)cc1	i	x	22.4µM*	x	i
C[C@@]12C(=O)Nc3ccc(Cl)cc3C(=O)N1[C@H]1c3ccccc3OC[C@@H]1[C@@H]2c1ccccc1	28.2µM*	-1.6%	-46.6%	-20.4%	i
CC#C[C@]1(O)CC[C@H]2[C@@H]3CCC4=CC(=O)CCC4=C3[C@@H](c3ccc(N(C)C)cc3)C[C@@]21C	i	4.6%	19.8%	9.2µM*!	i
Cc1cc(=O)oc2c(C)c3occc3cc12	i	u	2.51µM*	-1.9%	u
Cc1cc(C)c2oc(C(=O)NCc3ccccc3)cc(=O)c2c1	i	-4.9%	-22.2%	11.9%	i
COc1ccc(NC(=O)Cn2cc(S(=O)(=O)Cc3ccc(F)cc3)c3ccccc32)cc1OC	i	x	0.7%	x	i
COc1cccc2sc(N3CCN(C(=O)C4COc5ccccc5O4)CC3)nc12 (stereo not drawn)	i	20.3%	u	10.2%	i
OCCCNc1nc(-c2ccc(Br)cc2)nnc1-c1ccc(Cl)cc1	x	-7.5%	u	22.4µM*	i
COc1ccc(CN2C[C@@H](CO)O[C@@H](n3cnc4c(N(C)C)ncnc43)C2)cc1	i	0.7%	20.4%	x	i
O=C(Nc1ccccc1)N1N=C(c2cccs2)CC1c1cccs1 (stereo not drawn)	x	u	-1.8%	11.2µM*	i
Cc1ccc(C)c(OC2=NS(=O)(=O)c3ccccc32)c1	i	0.6%	7.8%	3.0%	i
c1ccc2c(c1)OCCc1c-2[nH]c2ccccc12	i	-2.9%	12.6µM*	-12.6%	i
COc1ccc(C)cc1C1=CC(=O)C[C@H](c2ccc(F)cc2)C1	i	13.8%	-4.9%	u	i
COc1ccc(CC(=O)N2CCN(c3cccc(C)c3C)CC2)cc1	i	-1.5%	11.2µM*	3.8%	i
CN1CCc2c(sc3c2C(=O)NC(c2ccc(OC(=O)c4ccccc4)cc2)N3)C1 (stereo not drawn)	i	x	26.6%	x	i
COc1ccccc1/C=C/c1nc2ccccc2o1	x	-17.7%	x	x	x
COc1ccc(-c2noc(CSc3nnc(C)n3-c3ccc(OC)cc3)n2)cc1	u	x	19.9%	x	i
Cc1ccccc1CNC(=O)C(=O)NCCC1CCCCN1S(=O)(=O)c1ccccc1 (stereo not drawn)	x	6.1%	11.0%	-3.0%	i
Cc1ccc(-c2cnc(C3CC3)o2)cc1S(=O)(=O)Nc1ccccc1	i	u	31.6µM*	-5.1%	i
COc1ccc(C(C)(O)c2nc(-c3csc4ccccc34)cs2)cc1 (stereo not drawn)	i	27.2%	22.4µM*	x	u
CCCCCCSc1cc(C)nc2ncnn12	i	0.9%	25.1µM*	-0.3%	i
Nn1c(SCC(=O)N2c3ccccc3Sc3ccc(Cl)cc32)nnc1-c1cc(-c2ccc(F)cc2)n[nH]1	14.1µM*	x	x	x	x
O=C(Cc1ccccc1)Nc1cc(C(=O)c2ccccc2)ccc1N1CCOCC1	i	x	12.6µM*	1.7%	i
Cc1ccccc1-c1cccc([C@@H]2C[C@H]3[C@H](CON3C)CN2Cc2cc(Cl)cc(Cl)c2)c1	i	-1.4%	20µM*	x	i
O=c1ccsn1Cc1ccccc1	x	0.4%	10µM*	-6.7%	i
SMILES	FUS suppressor	aSyn rescue	TDP-43 yeast inh	Mito fusion act	Abeta rescue
Cc1nn(-c2ccc(N3CCOCC3)nn2)c(C)c1CCC(=O)Nc1ccc(F)cc1F	i	x	-19.2%	x	i
O=C(Nc1nc(-c2ccco2)c(-c2ccco2)s1)c1c(F)cccc1Cl	u	-0.1%	22.1%	12.6µM*	i
CCOc1ccc(Nc2ncnc3onc(-c4ccc(Cl)cc4)c23)cc1	i	x	22.4µM*	x	i
Cc1ccccc1CSc1nc2c(sc3ccccc32)c(=O)n1CCCC(=O)NCCCOC(C)C	i	x	3.7%	x	i
CCc1ccccc1NC(=O)CCCN1C(=O)CCn2nc(-c3cn(C)c4ccccc34)cc21	i	x	20.9%	x	i
CN1CCN(C(=O)C[C@H]2CC[C@H]3[C@@H](COC[C@@H](O)CN3C(=O)C3CCCC3)O2)CC1	i	5.6%	15.7%	x	i
CC1(C(=O)c2ccccc2)C2c3c(ccc4ccccc34)OC(=O)C21C(=O)N1CCOCC1 (stereo not drawn)	i	6.6%	17.8µM*	-18.8%	u
O=C(OCc1ccccc1Cl)c1ccc(-n2cnnc2)cc1	i	11.7%	12.6µM*	-19.7%	i
O=C(COC(=O)Cc1ccc(Cl)cc1Cl)Nc1ccc(OC(F)F)cc1	x	12.7%	3.1%	8.1%	i
COc1ccc(CCNc2cc(C)nc3c(-c4ccc(Cl)cc4)cnn23)cc1OC	u	12.3%	17.8µM*	28.9%	i
Cc1cccc(C)c1-n1nnnc1C1c2ccccc2C(=O)N1CCc1ccccc1F (stereo not drawn)	i	7.6%	35.5µM*	x	i
O=C(c1ccc(S(=O)(=O)N2CCCC2)cc1)N1CCN(c2cccc(Cl)c2)CC1	x	20.3%	u	-0.6%	i
Cc1ccccc1-c1nc2scc(CCNS(=O)(=O)c3ccccc3)n2n1	i	x	0.0%	x	i
CC1Oc2ccccc2N(CC(=O)c2cccc(Cl)c2)C1=O (stereo not drawn)	i	15.3%	15.8µM*	11.2%	i
Cn1nc(C(=O)NCc2cccc(Cl)c2)c2c1-c1ccccc1SC2	i	x	20µM*	x	i
Cc1ccc(-n2c(SCC(=O)Nc3ccc(S(=O)(=O)Nc4cc(C)nc(C)n4)cc3)nnc2-c2ccc(C(C)(C)C)cc2)cc1	22.4µM*	x	x	x	x
O=C(NC(=S)Nc1ccccc1Br)C1CCCCC1	x	-23.0%	15.8µM*	x	i
C=C(C)C(=O)N1CC2(CC(c3cccc(NC(=O)CC(c4ccccc4)c4ccccc4)c3)=NO2)C[C@H]1C(N)=O (stereo partly drawn)	31.6µM*	10.7%	-11.7%	-14.4%	i
Cc1cc(C)cc(NC(=O)c2cc(CN3CCCC3)on2)c1	i	x	10.8%	x	i
CN(C)c1ccc2c(=O)c3ccccc3oc2n1	i	u	15.8µM*	x	i
Cc1cccc(-c2nnc(SCC(=O)NC3CCCCC3)o2)c1	i	x	u	x	i
